# GPR151 activ – human GPR151 activation; 650,000 compounds, 1% hits; PathHunter beta-arrestin GPR151 cells, luminescence; activation, % at 11.2 µM; Q8TDV0; AID 1508602; in the data active means activation above about 4.9%;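 further: 0% = median of compound wells and 100% = cells with positive control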
# MITF primary – blocks human microphthalmia-associated transcription factor. inhibition, % at 2.6 µM. AlphaScreen MITF homodimerization, bead proximity signal. 650,000 compounds, 0.91% hits. O75030; in the data active means inhibition above about 50%;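 further: 0% = vehicle wells with protein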
# Target sequence (O75030 whole entry, looked up): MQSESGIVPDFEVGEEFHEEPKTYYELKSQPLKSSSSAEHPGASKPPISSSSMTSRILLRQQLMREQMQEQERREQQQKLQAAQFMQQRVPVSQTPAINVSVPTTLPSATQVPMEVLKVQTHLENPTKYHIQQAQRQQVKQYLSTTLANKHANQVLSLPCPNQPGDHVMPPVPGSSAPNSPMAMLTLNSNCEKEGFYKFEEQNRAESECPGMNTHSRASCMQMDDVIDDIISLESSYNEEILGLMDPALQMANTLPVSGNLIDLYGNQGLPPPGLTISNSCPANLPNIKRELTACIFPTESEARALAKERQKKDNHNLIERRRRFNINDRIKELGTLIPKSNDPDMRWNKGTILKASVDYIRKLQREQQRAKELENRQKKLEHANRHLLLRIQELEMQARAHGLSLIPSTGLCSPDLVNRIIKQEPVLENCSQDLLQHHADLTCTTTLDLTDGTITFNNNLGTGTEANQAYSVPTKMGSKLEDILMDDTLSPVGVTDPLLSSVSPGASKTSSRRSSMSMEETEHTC
# TEAD-YAP block – TEAD-YAP interaction inhibition; 640,000 compounds, 1.4% hits; AID 1259422; HEK-TIYL cells, TEAD-Gal4/YAP UAS-luciferase luminescence; inhibition, % at 9.12 µM; in the data active means inhibition above about 32%;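 further: 0% = median of test compound wells and 100% = reference inhibitor wells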
# FBW7 act – human FBW7 E3 ligase activation, primary screen | AlphaScreen FBW7–phospho-cyclin E peptide binding, activator screen | 650,000 compounds, 0.13% hits | normalized activity (activation), % at 26.1 µM | Q969H0; in the data active means normalized activity above about 1.9%;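 further: purified mutant Fbw7 with reduced substrate affinity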
# Numbers without * were called inactive. This is a sample that favours compounds with a hit; in the whole collection about 3.5% have one here.
SMILES,GPR151 activ,MITF primary,TEAD-YAP block,FBW7 act
CC(C(=O)Nc1ccc(S(N)(=O)=O)cc1)N1CCC(C(N)=O)CC1 (centres undefined),0,2,1,0
COc1ccc(CN2CCN(C(=O)c3cccc4ccccc34)CC2)cc1,0,41,-1,0
COc1cccc(NC(=O)CSc2nc3cc4c(cc3cc2C#N)OCCO4)c1,0,-3,45*,0
CC(C)(C)CC(=O)N1CCc2cc(-c3csc(NC(=O)c4cccnc4)n3)ccc21,0,2,36*,0
Cc1ccc(/C=N/Nc2nnc(Cc3ccccc3)c(=O)[nH]2)o1,1,12,7,0
COc1cccc(N2C(=O)CC(N3CCN(c4ccccc4Cl)CC3)C2=O)c1 (centres undefined),-1,15,4,1
COc1ccc(N2CCN(C(=O)NCc3noc4ccc(C)cc34)CC2)cc1,0,9,5,0
O=C(C1CC12CCN(Cc1cn[nH]c1-c1ccccc1)CC2)N1CCc2ccccc2C1 (centres undefined),0,-12,-1,0
O=C(C1CC1)N1CCc2ccc(NS(=O)(=O)c3ccc4c(c3)OCCO4)cc21,2,15,48*,0
O=[N+]([O-])c1ccc(-c2cn3cc(Cl)ccc3n2)cc1,1,3,-77,0
CCCNC(=O)c1cc(S(=O)(=O)N2CCc3ccccc32)cn1C,3,-6,32*,0
CN1CCN(C(=S)Nc2cccc(Cl)c2)CC1,2,14,6,0
COc1cc(Nc2nc(NCc3nc4ccccc4[nH]3)c3ncn(Cc4ccc(C(F)(F)F)cc4)c3n2)cc(OC)c1OC,-1,4,43*,0
CC(C)CCN(C(=O)CCl)c1c(N)n(Cc2ccccc2)c(=O)[nH]c1=O,-2,13,68*,0
CCOc1ccccc1NC(=O)C(C)N(c1ccc(Cl)cc1)S(C)(=O)=O (centres undefined),-1,3,6,0
CCC(=O)c1ccccc1OCCCCN1CCN(C)CC1,0,-20,8,0
COc1ccc(CN[C@H]2C[C@H]3C(=O)N4CCC[C@H]4C(=O)N3C2)cc1,-2,-4,-16,0
CCC(CC)NC(=O)COC(=O)c1ccc(Cl)nc1,-1,3,-7,0
OCCC1CCCCN1c1ccnc2c(-c3ccc(F)cc3)cnn12 (centres undefined),1,-25,97*,0
Cc1ccc(OCc2nc(-c3ccccn3)no2)c(Br)c1,-7,4,39*,0
Cc1ccc(-c2c[n+]3c(n2-c2ccccc2)SCC3)cc1,1,-12,56*,0
O=C(O)c1ccc(S(=O)(=O)N2CCCC2C(=O)O)cc1 (centres undefined),-1,8,0,0
CC1(c2ccc(Cl)cc2)CC(C)(C)N(S(=O)(=O)Cc2ccccc2)c2ccccc21 (centres undefined),2,-2,-7,0
O=C(Cn1nnc(-c2ccc(S(=O)(=O)N3CCCC3)cc2)n1)NCc1ccco1,1,3,42*,0
CCCCN(C)CCCn1cnc2c([nH]c3ccc(Cl)cc32)c1=O,-1,0,-12,1
SMILES,GPR151 activ,MITF primary,TEAD-YAP block,FBW7 act
CC(C)(C)c1ccc(C(=O)Nc2ccc3c(c2)CN(C(=O)c2ccco2)CC3)cc1,2,7,86*,0
Cc1c(-c2ccc(F)cc2)[n+](=O)c2c(n1[O-])CCCC2,0,5,11,0
Cc1ccc(C(=O)NC2CCCCCC2)cc1,-4,-7,49*,0
O=c1c2c3c(sc2nc2c4ccccc4c4nnnn4n12)CCCC3,2,5,3,0
CCN(CC)C(=O)C1CCCN(c2nc(NCc3nc4ccccc4[nH]3)c3ncn(C(C)C)c3n2)C1 (centres undefined),1,-2,30,0
Cc1ccc(-c2cccc3cnc(Nc4ccc(C(=O)N5CCN(C)CC5)cc4)nc23)cn1,-1,35,55*,0
CCc1nnc2n1N(C(C)=O)C(c1ccc(Cl)cc1)=C(C(C)=O)S2,0,2,19,0
Fc1ccc(-c2cc(C(F)(F)F)nc(NCc3cccnc3)n2)cc1,0,14,40*,0
COc1cc(CNC(=O)c2ccc3ccccc3n2)cc(OC)c1OC,0,0,45*,0
CC(=O)Nc1cccc(-c2cccc3cnc(Nc4ccc(-n5cnc(C)n5)cc4)nc23)c1,-1,21,57*,0
CCOC(=O)C1(CCOc2ccccc2)CCN(Cc2cnn(C)c2)CC1,0,7,0,0
CCOCCCNC(=O)c1ccc(NC2=NC3CS(=O)(=O)CC3S2)cc1 (centres undefined),1,-14,-6,0

# High-throughput results: PubChem BioAssay, The Scripps Research Institute Molecular Screening Center
